Assay outcomes: PubChem, University of Kansas High Throughput Screening Laboratory
Pf apPOL block: Pf-apPOL inhibitors, biochemical, fluorescence. inhibition, % at 10 µM. Recombinant Pf-apPOL, molecular beacon fluorescence, 1.5 h. AID 1794808, 2022. 210,000 compounds, 0.25% hits. Plasmodium falciparum apicoplast DNA polymerase (apPOL)
mHTT-CaM PPI inh: mutant huntingtin-calmodulin interaction inhibitors – biochemical, AlphaScreen, primary screen; P42858; AlphaScreen His-mHTT/GST-CaM binding, luminescence; 190,000 compounds, 3.6% hits; inhibition, % at 15 µM
Each line names hits and unclear results; the compound was inactive in the other large screens; ! = not confirmed by another sample. Only a selection was taken, and hits are over-represented in it overall. No stated cut-off is given here; in the data, active means inhibition above about 50%; inactive means the rest.

CCC(=O)N(C)CC(=O)N1N=C(c2cccs2)CC1c1ccc(C)cc1 (configuration not stated)	none
C=C(C)COc1ccc2c(=O)c(-c3ccc(OC)cc3)coc2c1	none
Cc1nc(C(=O)NC2CCN(Cc3ccccc3)CC2)c(C)n1C1CCN(C)CC1	none
COc1cc(-c2[nH]nc3c2C(c2ccc(C(F)(F)F)cc2)C(C#N)=C(N)O3)cc(OC)c1OC (configuration not stated)	mHTT-CaM PPI inh 90
COc1cc(C)ccc1OCCOc1cccc(Cl)c1	none
CC1(C)C(=O)C2(C(=O)Nc3cc(Cl)ccc3Cl)CCC1C2 (configuration not stated)	none
O=C(NCc1ccncc1)C1CCCN(c2nc3ccccc3n2C2CCCC2)C1 (configuration not stated)	none
O=C(NCc1cccc(Cl)c1)c1cc2n(n1)CCCN(Cc1ccccc1)C2=O	none
CC1=NN(C(=O)c2ccccc2F)C(O)(c2ccc(Cl)cc2)C1 (configuration not stated)	none
CN1CC=C2C(C#N)=C(N)C(C#N)(C#N)C(c3ccccc3)C2C1 (configuration not stated)	none
COc1cc(C(c2c(C)[nH][nH]c2=O)c2c(C)[nH][nH]c2=O)ccc1O	none
O=C(Oc1ccc2c(c1)OC(=Cc1ccco1)C2=O)c1ccccc1	none
NCCCCCCNC(=O)c1c(O)c2cccc3c2n(c1=O)CC3	mHTT-CaM PPI inh 100.0
CCc1ccccc1NC(=O)c1ccc(C)o1	none
CCc1cccc(Nc2c(-c3nc(C)no3)cnc3nc(C)ccc23)c1	mHTT-CaM PPI inh 68.0
Cc1ccc(N(CC(=O)Nc2ccc(F)cc2)S(C)(=O)=O)c(C)c1	Pf apPOL block 74
O=c1[nH]c2ccc(Cl)cc2c(-c2ccccc2)c1Sc1ncn[nH]1	none
Cc1cccc(-c2nccc(C3CCCN(C(=O)c4ccccc4)C3)n2)c1 (configuration not stated)	none
CC1=C(C#N)C(c2cccs2)C(C#N)=C(C)N1	none (no result: mHTT-CaM PPI inh)
CC1C(c2ccc3ccccc3n2)=CNc2ccccc21 (configuration not stated)	mHTT-CaM PPI inh 91
COc1cc(CNc2cccc(F)c2)c([N+](=O)[O-])cc1OC	mHTT-CaM PPI inh 61
Cc1cccc(-c2ncccc2CNC(=O)Cc2ccc(F)cc2)c1	none
CCCCOc1ccc(NC(=O)CSc2cccc3cccnc23)cc1	none
CCCCC[C@H](C)N1C[C@H](COCc2ccccc2)Oc2cc(N3CC[C@H](O)C3)ccc2S1(=O)=O	mHTT-CaM PPI inh 96.2
O=C(Nc1ccc2c(c1)OCO2)C1CCN(c2cc(N3CCSCC3)ncn2)CC1	none
N/C(=N\N=C(/N)c1ccccn1)c1ccccn1	mHTT-CaM PPI inh active
CCCCCCCCCn1c[n+](CCCCCCCCC)c2cc(C)c(C)cc21	mHTT-CaM PPI inh 100 (no result: Pf apPOL block)
COc1ccc(-c2ccc([C@H]3[C@@H]4C=CCC[C@@]4(C)C(=O)N3Cc3ccccc3)c(F)c2)cc1OC	none
CC(C)(C)c1ccc(OCC(O)CN2CCCC2)c(C(C)(C)C)c1 (configuration not stated)	none
CN(C)CCNC(=O)CC12CC3CC(C1)CC(c1ccccc1)(C3)C2	mHTT-CaM PPI inh 64
N/C(=N\OCC(=O)Nc1cccc([N+](=O)[O-])c1)c1nonc1N	none
COc1ccccc1CC(=O)N1CCCC1c1ccc(C)cc1 (configuration not stated)	none
Cc1ccc2c(c1)-c1c(ssc1=Nc1cc(Cl)ccc1Cl)C(C)(C)N2	mHTT-CaM PPI inh 98 (no result: Pf apPOL block)
Cc1ccccc1-n1c(SCc2cccc([N+](=O)[O-])c2)nc2[nH]ncc2c1=O	none
Cn1cccc1C(=O)N1CCCC(c2nc(-c3ccc(F)cc3)n[nH]2)C1 (configuration not stated)	none
O=[N+]([O-])c1cc(F)c(N2CCCCCC2)cc1N1CCCC1	mHTT-CaM PPI inh 72
Cc1noc(C)c1S(=O)(=O)N1CC2CC(NC(=O)c3cccs3)C1C2 (configuration not stated)	none
O=C(NCc1cccc(Cl)c1)c1cc2n(n1)CCCN(Cc1ccc(Cl)cc1)C2=O	mHTT-CaM PPI inh 64
COc1ccc(Br)cc1/C=C1/N=C(c2ccccc2F)OC1=O	none
CN1c2ccc(F)cc2C(=O)NC12CCN(C(=O)c1ccc(Br)cc1)CC2	none
Fc1cccc2c1N[C@@H](c1c3ccccc3cc3ccccc13)[C@H]1CC=C[C@@H]21	none (no result: Pf apPOL block)
COc1cccc(C2=N/C(=C\C(C)=C\c3ccccc3)C(=O)O2)c1	none
Cc1n[nH]c(=O)c2cc3c(C)n[nH]c(=O)c3cc12	none
CCCCC(=O)NC(c1ccccc1OC)c1cc([N+](=O)[O-])c2cccnc2c1O (configuration not stated)	mHTT-CaM PPI inh 100!
COc1ccc(C(C)NC(=O)c2ccc(NC(C)=O)cc2N2CCCCC2)cc1 (configuration not stated)	none
COc1cccc2cc(C(=O)Nc3sc(-c4ccccc4)cc3C(N)=O)oc12	none
Cc1ccc(Cn2cc(CCC(=O)NCc3ccco3)c3ccccc32)cc1	none
O=C(NCc1ccc(F)cc1Cl)C1CCCN(c2nccc3sccc23)C1 (configuration not stated)	none
O=S(=O)(O)c1cc(I)c(O)c2ncccc12	mHTT-CaM PPI inh 100
CC(C)C(=O)Nc1ccc(C2(C(=O)N3CCCC3)CCCCC2)cc1	none
O=S(=O)(c1ccc2c(c1)CCC2)N1CCC(c2noc(-c3ccccc3)n2)CC1	none
COc1ccc(OC)c(NC(=O)Cc2ccc(OC)c(OC)c2)c1	Pf apPOL block 85.5
COc1ccc(/C=C/c2ccccc2)cc1[C@H]1[C@@H]2C=CCC[C@@]2(C)C(=O)N1Cc1ccccc1	none
CC(C)(C)OC(=O)Cn1c2ccccc2c2cc(N)ccc21	mHTT-CaM PPI inh 73
CSc1nc(N)nc(SC/C=C/c2ccccc2)c1C#N	none
Cc1cccc(Oc2nccnc2N2CCC(C(=O)NCc3ccc(F)cc3)CC2)c1	none
O=[N+]([O-])c1cccc2c1NC(c1ccc(F)cc1)C1CC=CC21 (configuration not stated)	mHTT-CaM PPI inh 83
O=C1C(=O)N(c2cccnc2)C(c2ccccc2[N+](=O)[O-])C1=C(O)c1ccc(Cl)cc1 (configuration not stated)	mHTT-CaM PPI inh 87.8
COc1cccc(C2=N/C(=C\c3ccco3)C(=O)O2)c1	Pf apPOL block 61
CC1=NN(c2ccccc2)C(=O)/C1=C/N1CCCCC1	none
COc1ccc(C)cc1NCc1ccccc1C	mHTT-CaM PPI inh 81
Cc1ccccc1C(=O)N1CCN(c2cc(Oc3ccc(F)c(F)c3)ncn2)CC1	none
COc1cc(C=C2SC(=S)N(CC(=O)O)C2=O)ccc1O	none
COc1cc2nc(-c3ccccc3I)oc(=O)c2cc1OC	none
Cc1ccc(S(=O)(=O)NCCC2CCN(C(=O)c3ccc(F)cc3)CC2)cc1C	none
COc1ccc(CCNC(=O)Cc2ccc(OC)c(OC)c2)cc1OC	none (no result: mHTT-CaM PPI inh)
Cc1nc(N)c(C#N)c(-c2ccc(Cl)cc2)c1C	none
CCCNC(=O)N1CCC2(CC1)Nc1cc(F)ccc1-n1cccc12	none
O=C(Cc1csc(NC(=O)C2CC2)n1)NCc1ccccn1	none
COc1ccc2cc3cc(C(=O)Nc4ccc(Br)cc4C)oc3nc2c1	none
COc1ccc(C2CC(c3ccc(I)cc3)Nc3ncnn32)cc1 (configuration not stated)	none
COc1ccc(-c2[nH]nc3c2C(c2cc(Cl)c(O)c(OC)c2)C(C#N)=C(N)O3)cc1 (configuration not stated)	none
